Measurements taken from PubChem BioAssay AID434955 (Southern Research Specialized Biocontainment Screening …, 2010).
“And” between values parts separate entries of the source, which are not always exact repeats. Identical values can stand only once. The campaign covered roughly 330,000 compounds. About 880 (0.27%) were called active. Inconclusive results (about 1%) are left out. The rule behind the calls is not given here. Not all results are given here.

Assay: beta-lactam sensitization of Mtb H37Rv, H37Rv (AID 434955);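 note: growth measured after seven days incubation then overnight dye step; 0% = bacteria only wells and 100% = bacteria with antibiotic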
Conditions: M. tuberculosis H37Rv growth with meropenem, percent inhibition, at 25 µM
[1] = measured here: primary screen without meropenem

| SMILES | inhibition (stronger effect = higher value) | inhibition [1] |
| --- | --- | --- |
| NC(=O)COC(=O)c1sc2cc(F)ccc2c1Cl | 40.4% (inactive) | 37.9% |
| O=C(NC(Cc1ccccc1)C(=O)O)/C(=C\c1ccccc1)NC(=O)c1ccco1 (stereo not drawn) | -13.2% (inactive) | -12.5% |
| CN1CCc2nc(SC(C(=O)O)c3ccccc3)c(C#N)c(-c3cccs3)c2C1 (stereo not drawn) | -5.45% (inactive) | -0.72% |
| CCOc1cc(C)ccc1OCc1nnc(SCC(=O)Nc2cccc(C(=O)O)c2)n1-c1ccccc1 | -1.64% (inactive) | -0.86% |
| CCOC(=O)c1ccc(NC(=O)C2CC(=O)N(c3ccc4c(c3)OCCO4)C2)cc1 (stereo not drawn) | -4.22% (inactive) | 4.56% |
| O=C(c1ccc(F)cc1)n1c(=S)nc2ccccn21 | -3.39% (inactive) | -1.53% |
| CN1CCN(NC(=O)Nc2ccc(Br)cc2)CC1 | 5.75% (inactive) | 6.69% |
| CC(=O)C1=C(C)NC(=O)NC1c1ccc2c(c1)OCO2 (stereo not drawn) | -1.59% (inactive) | 7.05% |
| COc1ccc(NC2CCCN(C(=O)c3ccncc3)C2)cc1 (stereo not drawn) | -5.62% (inactive) | 1.6% |
| Cc1cc(C)cc(N(CCC#N)C(=O)CN2C(=O)NC3(CCCC3)C2=O)c1 | -5.09% (inactive) | -6.67% |
| CC(C)N1CCC(NC(=O)Nc2ccccc2)CC1 | -9.18% (inactive) | -1.81% |
| Cc1ccc(NS(=O)(=O)c2ccc(-c3coc(C)n3)cc2)c(C)c1 | -2.05% (inactive) | 3.59% |
| COc1ccc(C(=O)NC(C)Cn2nc(C)cc2C)cc1OC1CCN(C(C)=O)CC1 (stereo not drawn) | -1.95% (inactive) | -5.6% |
| COCCCNC(=O)Cc1ccc(-n2c(C)nc3cccnc32)cc1 | -2.02% (inactive) | -1.03% |
| O=C(NCCC1=CCCCC1)c1ccc(-n2cncn2)cc1 | 3.02% (inactive) | 10.8% |
| CC1CCN(S(=O)(=O)c2ccc(NC(=O)C3CC(=O)N(c4ccccc4)C3)cc2)CC1 (stereo not drawn) | 1.58% (inactive) | 6.16% |
| COc1ccc(OC)c(NC(=O)c2cccc(S(=O)(=O)N3CCN(C(C)=O)CC3)c2)c1 | 1.25% (inactive) | 1.6% |

| SMILES | inhibition (stronger effect = higher value) | inhibition [1] |
| --- | --- | --- |
| CCc1nn(CCCN2CCN(c3cccc(Cl)c3)CC2)c(=O)n1CCOc1ccccc1 | -2.61% (inactive) and 5.29% (inactive) | 51.1% and 50% |
| COc1ccc(C)c(Cn2c(-c3nonc3N)nc3ccccc32)c1 | -3.23% (inactive) | -5.86% |
| C=CCSc1ccc(S(=O)(=O)N2CCN(C)CC2)cn1 | -0.58% (inactive) | 5.36% |
| Cc1ccc(C(=O)NN(CCC#N)C2=NS(=O)(=O)c3ccccc32)cc1 | -5.01% (inactive) | -4.15% |
| CC(NC(=S)NC1CCCCC1)C(c1ccccc1)N1CCOCC1 (stereo not drawn) | -1.18% (inactive) | -9.18% |
| COC(=O)N/N=C/c1c[n+]([O-])c2ccccc2[n+]1[O-] | 99.7% (inactive) | 100% |
| Nn1c(SCC(=O)NC2CCCc3ccccc32)nnc1C1CC1 (stereo not drawn) | -6.27% (inactive) | -8.89% |
| Cn1nnnc1-c1cc(Cl)cc(Cl)c1 | -6.9% (inactive) | -5.1% |
| FC(F)(F)COc1nc(N2CCCCC2)nc(N2CCNCC2)n1 | -3.65% (inactive) | -3.73% |
| Cc1ccc(S(=O)(=O)N(C)c2ccc(OCC(=O)OCc3ccc(C#N)cc3)cc2)cc1 | 94.4% (inactive) | 93.2% |
| O=C(c1cc(-c2ccc(Cl)cc2)on1)N1CCN(c2ccccc2)CC1 | 4.32% (inactive) | 0.26% |
| Nc1c(N(CCO)C(=O)C2CCCCC2)c(=O)[nH]c(=O)n1Cc1ccccc1 | 1.76% (inactive) | -2.9% |
| Cc1ccc(N2CC(C(=O)Nc3cc(Cl)ccc3-n3cncn3)CC2=O)cc1 (stereo not drawn) | -7.41% (inactive) | 3.62% |
| COCCNC(=O)C(c1ccc(O)cc1)N(C(=O)CCC(=O)Nc1nccs1)c1ccc(C)cc1 (stereo not drawn) | -3.29% (inactive) | -1.6% |
| O=C(Cn1cnc2c(cnn2-c2ccc(F)cc2)c1=O)NCCc1ccccc1 | 8.42% (inactive) | 5.1% |
| CCOC(=O)C1CCN(C(=O)Cc2c(C(=O)O)[nH]c3ccccc23)CC1 | 11.4% (inactive) | 8.1% |
| COCc1cc(C)nc2sc3c(=O)n(-c4cccc5ccccc45)nnc3c12 | 41.4% (inactive) | -9.11% |
